Like-named read-outs stand apart in the source and are kept apart here.
Columns and labels:
Set-up in all cases: species or system human, MV4-11 + K-562 + COLO205 + SK-N-BE2 + OVCAR-8
DDR1 = conditions: read-out: apparent Kd, n = 1
CSNK2A1;CSNK2A3 = conditions: read-out: apparent Kd, compound concentrations: 100 nM and 1000 nM (sheet 'Samples'), n = 1
CSNK2A2 = conditions: read-out: apparent Kd, compound concentrations: 100 nM and 1000 nM (sheet 'Samples'), n = 1
FLT3 = conditions: read-out: apparent Kd, n = 1
GAK = conditions: read-out: apparent Kd; compound concentrations: 100 nM and 1000 nM (sheet 'Samples'), CATDS: 0.30476726939930399; n = 1
MAPK9 = conditions: read-out: apparent Kd; compound concentrations: 100 nM and 1000 nM (sheet 'Samples'), CATDS: 0.27430209396639399; n = 1
TTK = conditions: read-out: apparent Kd; compound concentrations: 100 nM and 1000 nM (sheet 'Samples'), CATDS: 0.21902937280851401; n = 1
DCTPP1 = conditions: read-out: apparent Kd; compound concentrations:100 nM and 1000 nM (sheet 'Samples'); n = 1
MAPK14 = conditions: read-out: apparent Kd; compound concentrations:100 nM and 1000 nM (sheet 'Samples'); n = 1
MAPK6 = conditions: read-out: apparent Kd; compound concentrations:100 nM and 1000 nM (sheet 'Samples'); n = 1
NTRK1 = conditions: read-out: apparent Kd; compound concentrations:100 nM and 1000 nM (sheet 'Samples'); n = 1
NUAK1 = conditions: read-out: apparent Kd; compound concentrations:100 nM and 1000 nM (sheet 'Samples'); n = 1
PHKG2 = conditions: read-out: apparent Kd; compound concentrations:100 nM and 1000 nM (sheet 'Samples'); n = 1
PRKD2 = conditions: read-out: apparent Kd; compound concentrations:100 nM and 1000 nM (sheet 'Samples'); n = 1
FLT4 = conditions: read-out: apparent Kd; compound concentrations: 100 nM and 1000 nM (sheet 'Samples'), CATDS: 0.42297219111770701; n = 1
JAK2 = conditions: read-out: apparent Kd; compound concentrations: 100 nM and 1000 nM (sheet 'Samples'), CATDS: 0.17425354278837099; n = 1
RET = conditions: read-out: apparent Kd, n = 1
DDR2 = conditions: read-out: apparent Kd; compound concentrations:100 nM and 1000 nM (sheet 'Samples'); n = 1
MAP2K1 = conditions: read-out: apparent Kd; compound concentrations:100 nM and 1000 nM (sheet 'Samples'); n = 1
NQO1 = conditions: read-out: apparent Kd; compound concentrations:100 nM and 1000 nM (sheet 'Samples'); n = 1
PIK3C3 = conditions: read-out: apparent Kd; compound concentrations:100 nM and 1000 nM (sheet 'Samples'); n = 1
PIK3CD = conditions: read-out: apparent Kd; compound concentrations:100 nM and 1000 nM (sheet 'Samples'); n = 1
RIOK2 = conditions: read-out: apparent Kd; compound concentrations:100 nM and 1000 nM (sheet 'Samples'); n = 1
SMC4 = conditions: read-out: apparent Kd; compound concentrations:100 nM and 1000 nM (sheet 'Samples'); n = 1
CSNK1G1 = conditions: read-out: apparent Kd; compound concentrations: 100 nM and 1000 nM (sheet 'Samples'), CATDS: 0.44433796545528997; n = 1
PKM = conditions: read-out: apparent Kd; compound concentrations: 100 nM and 1000 nM (sheet 'Samples'), CATDS: 0.57160468415719301; n = 1
DYNC1LI1 = conditions: read-out: apparent Kd; compound concentrations:100 nM and 1000 nM (sheet 'Samples'); n = 1
[1] = compound concentrations:100 nM and 1000 nM (sheet 'Samples')

Work on `Cn1cc(-c2ccc3c(c2)CCN3C(=O)Cc2cccc(C(F)(F)F)c2)c2c(N)ncnc21` [GSK2606414A] yielded a potency estimated from few doses (DDR1; [1]) of 1550 nM.

With `COc1ccc(CCNC2=NC(=O)/C(=C/c3ccc4ncccc4c3)S2)cc1` [RO4498476-000] the potency estimated from few doses (CSNK2A1;CSNK2A3; CATDS: 0.299531148324096) was 1610 nM, the potency estimated from few doses (CSNK2A2; CATDS: 0.294198980295866) was 1680 nM and the potency estimated from few doses (FLT3; compound concentrations: 100 nM and 1000 nM (sheet 'Samples'), CATDS: 0.44201063534771401) was 756 nM.

`CNc1nc(Nc2ccc(C(=O)N3CCOCC3)cc2OC)ncc1Cl` [HG-10-102-01] showed a potency estimated from few doses (CSNK2A1;CSNK2A3; CATDS: 0.22184782024324001) of 2220 nM, a potency estimated from few doses (GAK) of 1180 nM and a potency estimated from few doses (MAPK9) of 1430 nM. For the same molecule, the potency estimated from few doses (TTK) was 2290 nM.

With `NCC1CNC(=O)c2cc3ccc(C(=O)Nc4cccnc4)cc3n2C1` (stereo not shown) [BI00614644] the potency estimated from few doses (DCTPP1) was 1830 nM, the potency estimated from few doses (MAPK14) was 1320 nM and the potency estimated from few doses (MAPK6) was 1330 nM. It also gave a potency estimated from few doses (NTRK1) of 1520 nM, a potency estimated from few doses (NUAK1) of 1090 nM and a potency estimated from few doses (PHKG2) of 1110 nM. The potency estimated from few doses (PRKD2) was 950 nM.

With `CN(c1ccc2c(c1)nc(NCc1ccccc1)n2C)c1ccnc(Nc2ccc(CS(C)(=O)=O)cc2)n1.Cl` [GW811603A] the potency estimated from few doses (DDR1; compound concentrations: 100 nM and 1000 nM (sheet 'Samples'), CATDS: 0.142121036969732) was 962 nM, the potency estimated from few doses (FLT3; compound concentrations: 100 nM and 1000 nM (sheet 'Samples'), CATDS: 0.139763894659995) was 1030 nM and the potency estimated from few doses (FLT4) was 63.4 nM. For the same molecule, the potency estimated from few doses (JAK2) was 465 nM and the potency estimated from few doses (RET; compound concentrations: 100 nM and 1000 nM (sheet 'Samples'), CATDS: 0.369571760306865) was 79.9 nM.

`COC(=O)Nc1nc2ccc(Oc3ccc(CC(=O)Nc4cc(C(F)(F)F)ccc4F)cc3)cc2[nH]1` [GW680903X] gave a potency estimated from few doses (DDR1; [1]) of 257 nM, a potency estimated from few doses (DDR2) of 404 nM and a potency estimated from few doses (FLT3; [1]) of 713 nM. It also gave a potency estimated from few doses (MAP2K1) of 2320 nM, a potency estimated from few doses (NQO1) of 2020 nM and a potency estimated from few doses (PIK3C3) of 1510 nM. It also gave a potency estimated from few doses (PIK3CD) of 104 nM, a potency estimated from few doses (RIOK2) of 1760 nM and a potency estimated from few doses (SMC4) of 1910 nM.

With `COC(=O)Nc1nc2cc(Oc3ccc(NC(=O)Nc4cc(F)ccc4F)cc3)ccc2[nH]1.Cl` [GW701424A] the potency estimated from few doses (DDR1; [1]) was 242 nM, the potency estimated from few doses (DDR2) was 1120 nM and the potency estimated from few doses (PIK3CD) was 11.2 nM.

Work on `COc1cccc(NC(=O)Nc2ccc(C)c(-c3ccc(C(=O)Nc4ccncc4)cc3)c2)c1` [GSK1398474A] yielded a potency estimated from few doses (CSNK1G1) of 1890 nM and a potency estimated from few doses (PKM) of 1140 nM.

For `COc1cccc(-n2ncc3c(N/N=C/c4ccc(C)cc4)ncnc32)c1` [GW829877X], the potency estimated from few doses (CSNK2A2; CATDS: 1) was 1940 nM.

With `COC(=O)Nc1nc2cc(Oc3ccc(NC(=O)Nc4cc(C(F)(F)F)ccc4F)cn3)ccc2[nH]1.COC(=O)Nc1nc2cc(Oc3ccc(NC(=O)Nc4cc(C(F)(F)F)ccc4F)cn3)ccc2[nH]1.Cl.Cl` [GW681170A] the potency estimated from few doses (DDR1; [1]) was 278 nM, the potency estimated from few doses (DDR2) was 1460 nM and the potency estimated from few doses (DYNC1LI1) was 1830 nM. The potency estimated from few doses (FLT3; [1]) was 1240 nM and the potency estimated from few doses (RET; [1]) was 461 nM.

From publication PMC11062922 (Nature Chemical Biology, 2023)
